# The list is not random: actives were taken first. Their share in the collection is about 12%.
# USP17 inh: blocks human USP17 ubiquitin-rhodamine cleavage. A8MUK1. purified USP17, Ub-rhodamine cleavage fluorescence, 3 h. inhibition, % at 50 µM. hit rate 6.5% among 47,000
# USP30 inh: human USP30 deubiquitinase inhibition; Q70CQ3; purified USP30, Ub-rhodamine cleavage fluorescence; inhibition, % at 25 µM; hit rate 5.3% among 47,000; AID 1645860
# USP28 block: human USP28 deubiquitinase inhibition. Q96RU2. purified USP28, Ub-rhodamine cleavage fluorescence, 30 min. inhibition, % at 25 µM. hit rate 3% among 47,000
# Target sequence (Q96RU2 whole entry, looked up): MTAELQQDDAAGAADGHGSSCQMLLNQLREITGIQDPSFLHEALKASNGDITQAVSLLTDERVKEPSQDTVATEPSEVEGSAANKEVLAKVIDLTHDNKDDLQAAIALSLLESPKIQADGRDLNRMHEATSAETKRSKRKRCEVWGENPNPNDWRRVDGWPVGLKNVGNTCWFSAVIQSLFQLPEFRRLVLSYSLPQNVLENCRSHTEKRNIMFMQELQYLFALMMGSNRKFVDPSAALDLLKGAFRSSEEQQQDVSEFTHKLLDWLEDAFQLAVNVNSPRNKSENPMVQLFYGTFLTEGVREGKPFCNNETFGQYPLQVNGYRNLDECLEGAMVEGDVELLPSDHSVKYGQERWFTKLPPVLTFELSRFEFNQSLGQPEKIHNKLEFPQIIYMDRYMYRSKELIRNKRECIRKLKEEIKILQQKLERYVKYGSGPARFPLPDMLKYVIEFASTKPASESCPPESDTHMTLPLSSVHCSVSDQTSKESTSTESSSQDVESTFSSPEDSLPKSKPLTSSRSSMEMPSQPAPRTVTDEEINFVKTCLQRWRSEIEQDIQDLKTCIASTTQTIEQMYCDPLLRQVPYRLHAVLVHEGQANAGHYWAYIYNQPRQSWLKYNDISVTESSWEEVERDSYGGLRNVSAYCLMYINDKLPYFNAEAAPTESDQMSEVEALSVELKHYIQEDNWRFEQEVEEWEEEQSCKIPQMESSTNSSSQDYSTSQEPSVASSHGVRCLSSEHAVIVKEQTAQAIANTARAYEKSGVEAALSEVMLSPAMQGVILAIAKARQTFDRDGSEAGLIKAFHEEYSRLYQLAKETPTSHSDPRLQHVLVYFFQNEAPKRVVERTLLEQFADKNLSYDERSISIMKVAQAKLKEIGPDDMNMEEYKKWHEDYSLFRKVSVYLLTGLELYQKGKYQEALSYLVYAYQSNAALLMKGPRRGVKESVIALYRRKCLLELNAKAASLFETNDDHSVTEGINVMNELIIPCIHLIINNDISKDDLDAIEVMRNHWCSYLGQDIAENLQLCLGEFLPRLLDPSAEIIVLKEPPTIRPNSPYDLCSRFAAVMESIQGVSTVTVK
# OTUD3 block: human OTUD3 deubiquitinase inhibition | Q5T2D3 | purified OTUD3, Ub-rhodamine fluorescence, 2 h | inhibition, % at 25 µM | hit rate 0.7% among 47,000
# Active calls of the source: *; i = inactive; nt = no result given. Rule as the data show it: active = inhibition above about 30%; inactive = the rest.
SMILES,USP17 inh,USP30 inh,USP28 block,OTUD3 block
O=C1N(Cc2cccc(Cl)c2)CCN1c1ccc2c(c1)CCC2,20,14,61*,11
O=C(CNc1nc(Nc2ccccc2F)nc(Nc2ccccc2F)n1)Nc1ccccc1,7,81*,49*,26
CC1=C(C)C(N(c2ccccc2)c2ccccc2)N(CCC(C)C)C1=O (stereo unspecified),76*,16,16,10
OCC1CSC(c2ccccc2O)=N1 (stereo unspecified),30*,27,10,8
O=C(Nc1cnc2ccccc2c1)Nc1ccccc1Cl,55*,nt,nt,-4
CSc1ccc(/C=C/c2nc(-c3ccccc3O)n[nH]2)cc1,46*,9,29,14
Cn1cc(-c2cnc(-c3cccc(F)c3)nc2)cc1C(=O)NCc1cccnc1,51*,3,0,1
O=C1N(Cc2ccc(F)cc2)CCN1c1ccc(C(F)(F)F)cn1,4,23,65*,18
COc1ccc(C2CC(=O)C3=C(C2)Nc2ccccc2N(C(=O)c2ccccc2)C3c2ccc(C(C)(C)C)cc2)cc1 (stereo unspecified),-3,0,4,-11
Cc1ccc(-c2c[n+](CC(=O)N(c3ccccc3)C(C)C)c3n2CCC3)cc1,-10,-14,17,11
O=C1N(Cc2ccccn2)C(=O)C2(Cc3ccccc3)CCN(Cc3ccccn3)CCN12 (stereo unspecified),5,9,2,2
O=C(Nc1ccc2c(c1)OCO2)c1[nH]nc2c1CCc1ccccc1-2,66*,4,43*,22
Cc1cnc(-c2nccnc2C2CCN(Cc3cncs3)CC2)[nH]1,7,-42,8,4
O=c1c(NCCCN2CCCC2)nc2ccncc2n1Cc1ccccc1,58*,0,-6,-18
CCN1CCCC1CN(Cc1cc2cc(OC)ccc2[nH]c1=O)C(=O)NCc1ccccc1 (stereo unspecified),53*,-41,-11,-24
COc1ccc(C(=O)N2CCc3nc(C(=O)N4CCCC4)sc3CC2)cc1,-7,2,-3,-2
C[C@H](NC(=O)[C@@H]1Cc2c([nH]c3ccccc23)C2c3ccccc3C(=O)N21)C(=O)NCc1ccccc1 (stereo partly specified),-22,-70,-13,-11
Cc1ccc(OCC(=O)Nc2cc(NC(=O)c3ccco3)ccc2C)cc1C,60*,66*,45*,-2
COc1ccccc1NC(=O)c1oc2ccccc2c1NC(=O)c1ccccc1Cl,8,-33,4,7
Cc1ccc(-n2nc(C)c3c2NC(=O)CC3C(=O)c2cc3ccccc3o2)cc1C (stereo unspecified),74*,-10,0,-4
O=C(O)c1c(CNCc2cccs2)c2ccccc2n1Cc1cccc(F)c1,47*,-2,-12,0
Cn1c(-c2nnc(SCC(=O)NCCc3ccccc3)o2)cc2ccccc21,43*,57*,19,17
O=C(O)[C@@H]1CCCN1c1nc(Cc2ccccc2)nc2sc3c(c12)CCCC3,3,-14,-11,-16
O=C(NCc1ccc2c(c1)OCO2)c1nnn(-c2ccc(Cl)cc2)c1-c1cccnc1,21,-2,-14,-7
Cc1nc2ccccc2c(-c2ccccc2)c1C(=O)Nc1ccccc1,8,38*,16,6
SMILES,USP17 inh,USP30 inh,USP28 block,OTUD3 block
CC(=O)N1CCN(c2nc(C)cc(N3CCCC3)n2)CC1,7,17,10,8
Cc1ccc(Nc2nc(O)c(CC(=O)Nc3ccc(C)cc3C)s2)cc1,37*,9,0,20
O=C(COc1cc([N+](=O)[O-])cc2cccnc12)NCCC1=CCCCC1,86*,37*,14,14
C[C@@]12CCc3occc3C1CCC13CC(CCC12)[C@@](O)(CO)C3 (stereo partly specified),47*,32*,2,16
Cc1nc2c(c(=O)[nH]1)C(c1ccc(C(F)(F)F)cc1)CC(=O)N2 (stereo unspecified),6,1,-5,-5
CC(=O)c1cccc(NC(=O)c2ccc(-c3noc(C)n3)cc2)c1,21,14,30*,14
Cc1nn(-c2cc(N3CCCCC3)ncn2)c(C)c1CCC(=O)NCc1ccccc1,-8,-33,-3,-2
Cc1ccc(CCNC(=O)c2cc(OCc3ccc(C)cc3)nc3ccccc23)cc1,10,0,4,12
Cc1c(C(C)OC(=O)c2ccc(F)cc2)sc2ncnn12 (stereo unspecified),17,32*,29,18
Cc1ccccc1C(=O)Nc1cccc(-n2cnnn2)c1C,-24,-252,-76,-51
Clc1cccc(-c2cn[nH]c2C2CCCN2)c1 (stereo unspecified),4,34*,15,15
O=C(CSc1nnc(-c2ccncc2)o1)N1CCCc2ccccc21,1,32*,6,5
Cc1ccc(C2C(C(=O)c3cc4ccccc4o3)=C(O)C(=O)N2CCCN(C)C)o1 (stereo unspecified),0,-12,-1,0
CCc1cccc(C)c1NS(=O)(=O)c1ccc(/C=C/c2onc(C)c2NC(C)=O)s1,-11,-5,0,-2
CC(C)NS(=O)(=O)c1cccc2c(NC(=O)C(Cc3ccccc3)NC(=O)c3ccccc3)cccc12 (stereo unspecified),6,79*,1,1
Fc1ccc(Nc2nc(-c3ccccn3)nc3ccccc23)cc1,39*,31*,10,-4
Cc1ccc(Nc2nc(C(=O)N3CCN(c4ccccn4)CC3)cc3occc23)cc1Cl,15,-70,9,-7
Cc1cnc(NC(=O)c2ccccc2F)s1,-8,nt,nt,-2
Cc1ccccc1C(=O)Nc1ccc(NC(=O)CN2CCOCC2)cc1,-17,-3,-20,-11
O=S(=O)(c1ccccc1)c1nnn2c1nc(NCc1ccc(Cl)cc1)c1ccccc12,42*,19,9,10
Cc1nc(-c2ccccc2)sc1C(=O)CSc1ccc(F)cc1,14,32*,20,20
CCc1ccc(NC(=O)COC(=O)Cn2cnc3ccccc32)cc1,0,-1,32*,1
COc1cc(O)c2c(=O)oc3c(O)c(OC)cc(C)c3c2c1,-6,13,-9,-9
O=C(Cn1ncc2c(N3CCCC3)ncnc21)Nc1ccc(F)cc1,7,2,10,5
COc1ccc(-c2noc(-c3ccc(N4CCC5(CC4)OCCO5)nc3)n2)cc1,15,34*,9,13
N#Cc1ccc(CC(C(=O)Nc2ccc3c(c2)OCO3)C(=O)c2ccccc2)cc1 (stereo unspecified),13,35*,15,18
COCCCn1c(-c2ccccc2)cn2c3c(=O)[nH]c(=O)n(C)c3nc12,5,22,-3,0
CO/C=C/C(=O)c1cc2cnc3c(=N)cc(NC(C)=O)c([nH]1)c23,54*,-26,43*,12
CCOc1ccccc1CNC(=O)C1CCCN(c2nc3ccccc3[nH]2)C1 (stereo unspecified),7,4,5,11
